From PubChem BioAssay (Tox21)
Values joined by “and” are separate entries in the source; they are usually repeats but may differ in a detail not shown here. Equal entries are not always repeated. Records with an inconclusive call do not appear. Active and inactive are the calls of the source. Unless noted, calls follow the shape of the dose curve; as a rule, active = well fitted curve in the direction sought with a large enough effect in the repeat runs; inconclusive = weak or mixed curves; inactive = no such curve, though single readings can be large; an effect the other way counts as inactive or inconclusive.

Assays:
[1] = qHTS assay to identify small molecule antagonists of the estrogen related receptor (ERR) signaling pathway from Tox21 library - cell viability counter screen (AID 1224834); also: nearly all actives have a fitted effect of over 30% in size; also: potency is read from the fitted curve at half-maximal effect
Outline: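 Seeded ERR cells were rested 6 h at 37 C/5% CO2 before compounds, positive and negative controls or DMSO were added. Incubation continued for 17.5 h, and viability was then quantified by CellTiter-Fluor fluorescence.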

[2] = target: Luciferin 4-monooxygenase (Photinus pyralis) (UniProt P08659); assay: qHTS assay to identify small molecule inhibitors of firefly luciferase (AID 1224835); also: series mostly up to about 120 µM; nearly all actives have a fitted effect of over 25% in size
Sequence of Luciferin 4-monooxygenase (Photinus pyralis) (P08659 whole entry, looked up): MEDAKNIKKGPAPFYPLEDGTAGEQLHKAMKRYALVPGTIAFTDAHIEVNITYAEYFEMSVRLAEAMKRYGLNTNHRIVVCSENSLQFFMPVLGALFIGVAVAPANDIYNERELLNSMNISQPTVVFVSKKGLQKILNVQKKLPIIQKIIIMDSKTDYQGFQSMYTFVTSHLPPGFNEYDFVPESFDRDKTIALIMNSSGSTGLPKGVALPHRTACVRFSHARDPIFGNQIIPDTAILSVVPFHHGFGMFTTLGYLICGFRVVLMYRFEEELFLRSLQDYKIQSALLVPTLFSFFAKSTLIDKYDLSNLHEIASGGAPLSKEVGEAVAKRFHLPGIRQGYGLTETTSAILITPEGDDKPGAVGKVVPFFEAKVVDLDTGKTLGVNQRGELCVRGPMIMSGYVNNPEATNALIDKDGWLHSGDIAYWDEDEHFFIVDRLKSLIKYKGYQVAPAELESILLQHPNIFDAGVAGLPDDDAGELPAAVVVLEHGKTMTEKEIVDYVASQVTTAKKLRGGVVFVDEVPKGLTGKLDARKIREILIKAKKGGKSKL
Outline: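 Biochemical qHTS: compounds run as interplate titrations against purified firefly enzyme, with D-luciferin and ATP each at its KM concentration. Light output recorded by CCD imaging.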

[3] = qHTS assay to identify small molecule agonists of the constitutive androstane receptor (CAR) signaling pathway - cell viability counter screen (AID 1224836); also: nearly all actives have a fitted effect of over 45% in size; also: potency is read from the fitted curve at half-maximal effect; as to viability change, negative = cytotoxic: series mostly up to about 92 µM
Outline: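 Double-stable HepG2 hepatoma cells (hCAR plus CYP2B6-2.2kb) are treated for 23 h at 37 C with test compounds in 15-point concentration series. PK11195 at 0.75 uM final is co-added. Cell viability is quantified by CellTiter-Fluor.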

[4] = target: Nuclear receptor subfamily 1 group I member 3 (Homo sapiens) (UniProt Q14994); assay: qHTS assay to identify small molecule antagonists of the constitutive androstane receptor (CAR) signaling pathway (AID 1224838);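 also: HepG2 cells stably expressing hCAR with CYP2B6 luciferase reporter stimulated by CITCO; nearly all actives have a fitted effect of over 40% in size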; also: potency is read from the fitted curve at half-maximal effect
Sequence of Nuclear receptor subfamily 1 group I member 3 (Homo sapiens) (Q14994 whole entry, looked up): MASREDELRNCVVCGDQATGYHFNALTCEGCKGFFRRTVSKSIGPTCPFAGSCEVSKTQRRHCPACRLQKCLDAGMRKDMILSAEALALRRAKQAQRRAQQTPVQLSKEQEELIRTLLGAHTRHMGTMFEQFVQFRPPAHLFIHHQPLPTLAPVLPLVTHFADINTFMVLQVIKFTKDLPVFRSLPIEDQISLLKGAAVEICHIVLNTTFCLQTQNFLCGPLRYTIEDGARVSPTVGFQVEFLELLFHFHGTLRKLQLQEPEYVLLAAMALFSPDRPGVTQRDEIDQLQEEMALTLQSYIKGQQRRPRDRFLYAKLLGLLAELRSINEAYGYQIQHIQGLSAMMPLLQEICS
Outline: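 Human hepatoma HepG2 cells expressing hCAR and a CYP2B6 promoter (2.2 kb) luciferase construct; compound titration (15 points) with 50 nM CITCO final, 24 h at 37 C/5% CO2; luminescence via ONE-Glo after 30 min at room temperature.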

[5] = target: Nuclear receptor subfamily 1 group I member 3 (Homo sapiens) (UniProt Q14994); assay: qHTS assay to identify small molecule agonists of the constitutive androstane receptor (CAR) signaling pathway (AID 1224839);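 also: HepG2 cells stably carrying human CAR and a CYP2B6 luciferase reporter; series mostly up to about 92 µM; nearly all actives have a fitted effect of over 15% in size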
Outline: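 Readout: firefly luciferase luminescence via ONE-Glo. System: HepG2 double-stable for hCAR and CYP2B6-2.2kb. Conditions: 15-point compound titration, PK11195 at 0.75 uM final, 24 h incubation.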

[6] = qHTS assay to identify small molecule antagonists of the estrogen related receptor signaling pathway with the pleiotropic PPARgamma coactivator (PGC) from Tox21 10K library - cell viability counter screen (AID 1224840; active = well fitted cell-killing curve with a large enough effect in the repeat runs, not every such curve was filed as active; also: nearly all actives have a fitted effect of over 40% in size; also: potency is read from the fitted curve at half-maximal effect)
Outline: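 Seeded PGC/ERR cells (2,000/well, 6 h, 37 C/5% CO2) get compound by pin tool; 17.5 h incubation at 37 C; CellTiter-Fluor added, 30 min, fluorescence measured.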

[7] = target: Thyrotropin receptor (Homo sapiens) (UniProt P16473); assay: qHTS assay to identify small molecule agonists of the thyroid stimulating hormone receptor (TSHR) signaling pathway (AID 1224843; calls by dose curve; also: nearly all actives have a fitted effect of over 45% in size)
Sequence of Thyrotropin receptor (Homo sapiens) (P16473 whole entry, looked up): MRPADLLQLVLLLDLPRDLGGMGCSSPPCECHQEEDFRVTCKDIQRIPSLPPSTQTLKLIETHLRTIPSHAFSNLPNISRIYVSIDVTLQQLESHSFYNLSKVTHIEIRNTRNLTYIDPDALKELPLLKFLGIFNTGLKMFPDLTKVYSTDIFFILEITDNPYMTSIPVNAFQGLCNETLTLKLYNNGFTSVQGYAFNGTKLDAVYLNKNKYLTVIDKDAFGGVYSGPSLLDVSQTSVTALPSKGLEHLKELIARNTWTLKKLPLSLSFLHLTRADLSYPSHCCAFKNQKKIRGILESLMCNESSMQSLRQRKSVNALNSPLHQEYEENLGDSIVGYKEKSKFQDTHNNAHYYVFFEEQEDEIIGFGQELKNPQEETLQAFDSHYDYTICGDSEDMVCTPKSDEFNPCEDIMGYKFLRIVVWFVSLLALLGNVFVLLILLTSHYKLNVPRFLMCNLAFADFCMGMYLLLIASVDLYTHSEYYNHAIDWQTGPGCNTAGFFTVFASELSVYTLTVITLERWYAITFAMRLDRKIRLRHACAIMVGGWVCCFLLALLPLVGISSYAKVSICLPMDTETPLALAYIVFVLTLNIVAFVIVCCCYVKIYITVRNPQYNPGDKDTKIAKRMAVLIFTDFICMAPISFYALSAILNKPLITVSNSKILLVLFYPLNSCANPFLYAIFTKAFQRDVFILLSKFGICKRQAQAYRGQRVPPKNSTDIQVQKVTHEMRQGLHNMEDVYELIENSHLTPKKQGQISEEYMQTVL
Outline: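 Agonist-mode screen: TSHR HEK293 cells received test chemicals for half an hour at room temperature, then HTRF cAMP detection reagents for one hour prior to fluorescence measurement. Each chemical ran as a 15-concentration series, triplicated.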

[8] = qHTS assay to identify small molecule antagonists of the constitutive androstane receptor (CAR) signaling pathway - cell viability counter screen (AID 1224837); also: series mostly up to about 92 µM; nearly all actives have a fitted effect of over 45% in size
Outline: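 To flag cytotoxic false antagonists, HepG2 hCAR/CYP2B6-2.2kb cells were treated 23 hr with 15-concentration compound series and 50 nM CITCO at 37 C/5% CO2; CellTiter-Fluor fluorescence was the measured end point.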

[9] = qHTS assay to identify small molecule antagonists of the estrogen related receptor signaling pathway with the pleiotropic PPARgamma coactivator (PGC) from Tox21 10K library (AID 1224841; call rule not given here; also: actives are mostly falling curves and most rising ones were filed inactive; nearly all actives have a fitted effect of over 50% in size; also: potency is read from the fitted curve at half-maximal effect)
Outline: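 Test chemicals dissolved in DMSO were applied to pre-incubated (6 h) PGC/ERR cells at 2,000 cells/well for an 18 h, 37 C treatment; reporter luminescence was then read using One-Glo.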

[10] = qHTS assay to identify small molecule agonists of the estrogen related receptor signaling pathway with the pleiotropic PPARgamma coactivator (PGC) from Tox21 10K library (AID 1224842); also: nearly all actives have a fitted effect of over 15% in size
Outline: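 PGC/ERR reporter cell line, 2,000 cells per well, incubated 6 h at 37 C before 23 nL compound in DMSO was added. After 18 h at 37 C, One-Glo luminescence read following 30 min at room temperature.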
% is scaled to controls: 0 for no effect and ±100 for the full control effect.

CCO[Si](CCCCl)(OCC)OCC
inactive: Potency [1] | Potency [2] | Potency [3] | Potency [4] | Potency [5] | Potency [6] | Potency [7]

C=CC(=O)OCCOCCOCCOCCOC(=O)C=C
inactive: Potency [2] | Potency [5]
active: Potency [1] 30.8 µM and 24.1 µM | Potency [3] 54.8 µM and 60.6 µM | Potency [4] 61.4 µM | Potency [6] 27.4 µM and 27.1 µM

CN1CCN(C(c2ccccc2)c2ccccc2)CC1
inactive: Potency [1] | Potency [2] | Potency [3] | Potency [8] | Potency [6] | Potency [7]

CC(=O)c1ccc2c(c1)N(CCCN1CCC(CCO)CC1)c1ccccc1S2
active: Potency [1] 23.7 µM
inactive: Potency [2] | Potency [3] | Potency [5] | Potency [6]

Nc1cc(C(=O)O)c(O)c(S(=O)(=O)O)c1
inactive: Potency [1] | Potency [2] | Potency [3] | Potency [4] | Potency [5] | Potency [6] | Potency [9] | Potency [10] | Potency [7]

Cc1[nH]c(C)c(Cl)c(=O)c1Cl
inactive: viability change, negative = cytotoxic [1] 0.386% [at 19 µM] | activity change, negative = inhibition [2] -1.3% [at 23.6 µM] | viability change, negative = cytotoxic [3] 3.99% [at 19 µM] | activity change, negative = cytotoxicity [8] 8.34% [at 19 µM] | activation [7] 2.76% [at 19 µM]

CC(C)CC(=O)C1C(=O)c2ccccc2C1=O
inactive: Potency [2] | Potency [3] | Potency [4] | Potency [10] | Potency [7]
active: Potency [1] 38.6 µM | Potency [9] 27.3 µM

CCCC(=O)Nc1ccc(O)c(C(C)=O)c1
inactive: Potency [1] | Potency [2] | Potency [3] | Potency [4] | Potency [5] | Potency [6] | Potency [7]

CCOC(=O)c1cccnc1
inactive: Potency [1] | Potency [2] | Potency [3] | Potency [4] | Potency [5]

COCC(C)OC(C)=O (configuration not stated)
inactive: Potency [1] | Potency [2] | Potency [3] | Potency [4] | Potency [5] | Potency [6]

O=C1[C@H]2CCCC[C@H]2C(=O)N1CCCCN1CCN(c2nsc3ccccc23)CC1
inactive: Potency [2] | Potency [3] | Potency [4] | Potency [5] | Potency [10] | Potency [7]
active: Potency [1] 29.8 µM

c1ccc(C(O[C@H]2CCCN(CCc3ccc4c(c3)OCO4)C2)c2ccccc2)cc1
inactive: Potency [1] | Potency [2] | Potency [3] | Potency [8] | Potency [7]

Nc1c(CC(=O)O)cccc1C(=O)c1ccc(Br)cc1
inactive: Potency [1] | Potency [2] | Potency [3] | Potency [8] | Potency [7]

COc1ccc2cccc(CCNC(C)=O)c2c1
inactive: Potency [1] | Potency [2] | Potency [3] | Potency [4] | Potency [6]

CN(Cc1ccc(C(C)(C)C)cc1)Cc1cccc2ccccc12
inactive: Potency [1] | Potency [2] | Potency [3] | Potency [5] | Potency [6]

C[C@@H]1C[C@H]2[C@@H]3CCC4=CC(=O)C=C[C@]4(C)[C@@]3(F)[C@@H](O)C[C@]2(C)[C@@]1(O)C(=O)COC(=O)c1ccncc1
inactive: Potency [1] | Potency [2] | Potency [3] | Potency [5] | Potency [6]

CN(C)CCN(Cc1ccsc1)c1ccccn1
inactive: Potency [1] | Potency [2] | Potency [3] | Potency [5] | Potency [6]

CC(C)(C)OCC1CO1 (configuration not stated)
inactive: Potency [1] | Potency [2] | Potency [3] | Potency [8] | Potency [6] | Potency [7]

C[C@@H]1C[C@H]2O[C@@]3(O[C@@H]2C(C)(C)O)[C@H](O)[C@@]2(C)[C@@H]4CC[C@H]5C(C)(C)[C@@H](O[C@@H]6OC[C@@H](O)[C@H](O)[C@H]6O)CC[C@@]56C[C@@]46CC[C@]2(C)[C@@H]13
inactive: Potency [1] | Potency [2] | Potency [3] | Potency [4] | Potency [9] | Potency [10] | Potency [7]

O=C(O)CNCC(=O)O
inactive: viability change, negative = cytotoxic [1] 2.9% [at 8.39 µM] | activity change, negative = inhibition [2] 2.59% [at 10.5 µM] | viability change, negative = cytotoxic [3] 4.87% [at 8.39 µM] | activation [5] -0.889% [at 8.39 µM] | viability change, negative = cytotoxic [6] 0.614% [at 8.39 µM]

CCOc1ccc(O)cc1
inactive: Potency [1] | Potency [2] | Potency [3] | Potency [5] | Potency [6] | Potency [7]

CC1=CCCC(C)(C)C12CCC(C)O2 (configuration not stated)
inactive: Potency [1] | Potency [2] | Potency [8] | Potency [6]

NCc1ccccc1Sc1ccccc1CO
inactive: Potency [1] | Potency [2] | Potency [8] | Potency [4] | Potency [5] | Potency [6]

O=C(Nc1ccc(S(=O)(=O)N2CCOCC2)cc1)c1cc(Cl)ccc1NS(=O)(=O)c1ccc(Cl)s1
inactive: Potency [1] | Potency [2] | Potency [8] | Potency [6] | Potency [9] | Potency [10] | Potency [7]

O=C1CCCCCCCCCCCC(=O)OCCO1
inactive: Potency [1] | Potency [2] | Potency [8] | Potency [4] | Potency [5] | Potency [6] | Potency [9] | Potency [10]

O=C(NCC1CN(c2ccc(N3CCOCC3=O)cc2)C(=O)O1)c1ccc(Cl)s1 (configuration not stated)
inactive: Potency [1] | Potency [2] | Potency [8] | Potency [10] | Potency [7]

NCCCN1CCOCC1
inactive: Potency [1] | Potency [2] | Potency [8] | Potency [4] | Potency [5] | Potency [6] | Potency [9] | Potency [10] | Potency [7]

CCOCC(O)COc1ccc(NC(=O)CC[S+](C)C)cc1 (configuration not stated)
inactive: Potency [1] | Potency [2] | Potency [8] | Potency [4]
